Data reported in PubChem BioAssay.
For part of these data: Entries with a potency or affinity are not part of this list. Calls of active or inactive are those of the source.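 The calls were made as follows, unless noted: active = earlier screen potentiator hit that boosts the TRPC4 ion channel at some dose, with a dose response; inactive = no potentiation, no dose response, or not a prior hit.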

Key:
[1] = tested on: TRPC4 beta (transient receptor potential cation channel C4), mouse; assay: activators of mouse TRPC4 channel, confirmation, cell-based, Fluo4 calcium, HEK293 TRPC4beta/mu-opioid, duplicates, 10 µM (AID 2426;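 active = fluorescence ratio normalized to control raised more than 50% in primary screen plus both repeat runs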;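 as to activation: percent rise of integrated ratio over buffer wells lacking compound which define 0%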); settings: Fluo4 calcium fluorescence, at 10 µM; active compounds read high
[2] = tested on: transient receptor potential cation channel C4 beta (TRPC4), mouse; assay: activators of mouse TRPC4 channel, confirmation, cell-based, second round, Fluo4, HEK293 TRPC4beta/mu-opioid, 1 µM (AID 2461;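 active = primary screen active and over 50% activation in each of two duplicate runs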); settings: Fluo4 calcium fluorescence, at 1 µM; active compounds read high
[3] = tested on: TRPC4 (transient receptor potential cation channel C4 beta), mouse; assay: positive allosteric modulators of mouse TRPC4, confirmation, cell-based, second round, Fluo-4, HEK293 TRPC4beta/mu-opioid, 1 µM (AID 2554;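 active = primary screen hit whose fluorescence ratio, in both repeats, exceeds the weak agonist control mean by 3 SD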); settings: DAMGO EC20, Fluo-4 calcium flux, at 1 µM; active compounds read high
[4] = tested on: TRPC4 beta (transient receptor potential cation channel C4), mouse; assay: positive allosteric modulators of mouse TRPC4, confirmation, cell-based, Fluo-4, HEK293 TRPC4beta/mu-opioid (AID 2555;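 active = primary screen hit whose calcium fluorescence ratio, in both repeats, exceeds the weak agonist control mean by 3 SD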); settings: DAMGO EC20, Fluo-4 calcium flux, at 10 µM; active compounds read high
[5] = target: Short transient receptor potential channel 4 (Mus musculus) (UniProt Q9QUQ5); assay: inhibitors of mouse TRPC4 channel, confirmation, cell-based, Fluo4, HEK293 TRPC4beta/mu-opioid (AID 2636;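 active = calcium signal cut by more than 3 SD below the full-agonist control yet still positive, in both repeats and the earlier primary screen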); settings: DAMGO, Fluo4 calcium flux, at 10 µM; active compounds read high
Chain of Short transient receptor potential channel 4 (Mus musculus) (Q9QUQ5 whole entry, looked up): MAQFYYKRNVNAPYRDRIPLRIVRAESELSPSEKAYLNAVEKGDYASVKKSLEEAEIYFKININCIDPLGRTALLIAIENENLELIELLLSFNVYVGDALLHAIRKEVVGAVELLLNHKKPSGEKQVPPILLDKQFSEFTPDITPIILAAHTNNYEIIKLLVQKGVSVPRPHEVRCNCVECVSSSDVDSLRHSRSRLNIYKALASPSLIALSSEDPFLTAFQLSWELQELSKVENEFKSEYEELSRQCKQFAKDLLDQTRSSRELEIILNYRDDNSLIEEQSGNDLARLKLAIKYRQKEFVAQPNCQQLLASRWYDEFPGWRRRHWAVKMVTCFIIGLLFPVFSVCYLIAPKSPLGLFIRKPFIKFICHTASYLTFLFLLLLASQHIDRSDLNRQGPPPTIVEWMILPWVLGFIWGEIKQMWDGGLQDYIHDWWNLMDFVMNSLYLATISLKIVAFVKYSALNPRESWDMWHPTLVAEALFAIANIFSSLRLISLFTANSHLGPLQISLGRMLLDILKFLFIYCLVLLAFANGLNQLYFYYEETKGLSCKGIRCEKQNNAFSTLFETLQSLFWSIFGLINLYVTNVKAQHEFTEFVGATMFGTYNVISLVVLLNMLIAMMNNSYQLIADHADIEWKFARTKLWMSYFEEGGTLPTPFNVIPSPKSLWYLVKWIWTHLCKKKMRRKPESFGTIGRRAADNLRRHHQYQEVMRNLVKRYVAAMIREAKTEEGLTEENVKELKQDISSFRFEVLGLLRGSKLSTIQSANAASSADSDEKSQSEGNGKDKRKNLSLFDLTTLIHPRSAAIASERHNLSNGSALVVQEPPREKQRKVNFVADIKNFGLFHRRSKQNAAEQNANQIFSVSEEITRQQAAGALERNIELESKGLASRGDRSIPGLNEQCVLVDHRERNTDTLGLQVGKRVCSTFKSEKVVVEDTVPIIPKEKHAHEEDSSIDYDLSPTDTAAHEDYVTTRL

[6] = target: Short transient receptor potential channel 4 (Mus musculus) (UniProt Q9QUQ5); assay: inhibitors of mouse TRPC4 channel, confirmation, cell-based, second round, Fluo4, HEK293 TRPC4beta/mu-opioid, 1 µM (AID 2637;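 active = calcium signal ratio cut to more than 3 SD under the fully stimulated control mean yet still positive, in both repeats and the primary screen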); settings: Fluo4 calcium flux, DAMGO, at 1 µM; active compounds read high
[7] = target: Short transient receptor potential channel 4 (Mus musculus) (UniProt Q9QUQ5); assay: mouse TRPC4 channel activators, dose response, cell-based, HEK293 TRPC4/mu-opioid, Fluo-4 calcium (AID 434937;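 active = primary screen activator hit with a dose response curve and TRPC4 channel activation at any tested dose; inactive = no activation, no dose response, or not a primary hit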)
[8] = target: Short transient receptor potential channel 4 (Mus musculus) (UniProt Q9QUQ5); assay: TRPC4 positive allosteric modulators, dose response, cell-based, HEK293 TRPC4/mu-opioid, Fluo-4 calcium, EC20 DAMGO (AID 434941);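 also: calcium entry triggered by an EC20 dose of DAMGO at the co-expressed mu-opioid receptor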
[9] = target: Short transient receptor potential channel 4 (Mus musculus) (UniProt Q9QUQ5); assay: mouse TRPC4 channel inhibitors, dose response, cell-based, HEK293 TRPC4/mu-opioid, Fluo-4 calcium (AID 434942;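 active = primary screen inhibitor hit that blocks the TRPC4 channel at some tested dose, yielding a dose curve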)
[10] = target: Short transient receptor potential channel 6 (Mus musculus) (UniProt Q61143); assay: inhibition of mouse TRPC6 channel, confirmation, selectivity assay for TRPC4 inhibitor project, cell-based, HEK293, membrane potential dye, duplicate (AID 434948;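 active = active in primary screen and both duplicates, each dropping signal beyond three positive-control SD with fluorescence still positive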); settings: HEK293 TRPC6, membrane potential dye fluorescence, at 10 µM, stimulated with maximal-effect acetylcholine; active compounds read high
Chain of Short transient receptor potential channel 6 (Mus musculus) (Q61143 whole entry, looked up): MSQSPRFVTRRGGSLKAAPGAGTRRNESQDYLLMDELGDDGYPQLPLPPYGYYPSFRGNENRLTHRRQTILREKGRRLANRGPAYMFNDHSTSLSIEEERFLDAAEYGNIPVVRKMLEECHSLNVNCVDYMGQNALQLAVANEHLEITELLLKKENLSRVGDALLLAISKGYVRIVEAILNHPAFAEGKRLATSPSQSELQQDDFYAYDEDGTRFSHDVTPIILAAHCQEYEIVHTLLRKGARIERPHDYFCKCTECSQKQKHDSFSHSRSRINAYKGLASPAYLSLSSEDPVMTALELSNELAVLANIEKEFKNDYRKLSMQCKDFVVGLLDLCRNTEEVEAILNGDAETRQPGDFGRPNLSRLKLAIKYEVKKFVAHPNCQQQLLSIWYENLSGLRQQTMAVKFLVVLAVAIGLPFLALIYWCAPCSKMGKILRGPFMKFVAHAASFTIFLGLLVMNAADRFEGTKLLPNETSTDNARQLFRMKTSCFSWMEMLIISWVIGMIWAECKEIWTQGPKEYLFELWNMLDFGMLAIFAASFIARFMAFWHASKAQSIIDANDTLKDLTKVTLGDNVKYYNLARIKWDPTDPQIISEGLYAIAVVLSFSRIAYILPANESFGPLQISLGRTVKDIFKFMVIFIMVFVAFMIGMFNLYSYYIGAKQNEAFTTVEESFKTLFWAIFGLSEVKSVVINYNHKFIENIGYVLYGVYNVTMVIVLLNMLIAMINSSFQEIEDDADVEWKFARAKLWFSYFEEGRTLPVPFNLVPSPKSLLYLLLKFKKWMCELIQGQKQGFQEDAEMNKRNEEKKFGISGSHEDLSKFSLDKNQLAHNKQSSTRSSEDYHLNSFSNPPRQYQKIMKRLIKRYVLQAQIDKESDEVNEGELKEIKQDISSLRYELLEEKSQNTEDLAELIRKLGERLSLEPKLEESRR

[11] = target: Short transient receptor potential channel 6 (Mus musculus) (UniProt Q61143); assay: activation of mouse TRPC6 channel, confirmation, selectivity assay for TRPC4 activator project, cell-based, HEK293, membrane potential dye, duplicate (AID 434950;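 active = membrane potential signal rise above negative control mean plus 3 SD in both duplicates, also active in the earlier TRPC4 screen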;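 as to activation: 0% = buffer only wells and 100% = acetylcholine maximal-effect wells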); settings: HEK293 TRPC6, membrane potential fluorescence, at 10 µM; active compounds read high
[12] = target: Short transient receptor potential channel 6 (Mus musculus) (UniProt Q61143); assay: TRPC6 potentiation by TRPC4 potentiator hits, confirmation, selectivity assay for TRPC4 potentiator project, HEK293 cells, membrane potential dye, duplicate (AID 434952;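 active = compound raising the membrane signal above positive-control mean plus 3 SD in both repeats, and a primary screen hit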); settings: HEK293 TRPC6, membrane potential dye fluorescence, at 10 µM, maximal acetylcholine added after compound; active compounds read high
[13] = target: Short transient receptor potential channel 4 (Mus musculus) (UniProt Q9QUQ5); assay: calcium flux activators in TRPC4/5HT1a cells, counter-screen for TRPC4 activator project, cell-based, second counter screen, HEK293 TRPC4/5HT1a, Fluo-4 (AID 434977;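 active = calcium signal rise above buffer-control mean plus 5 SD in both duplicates, and also a hit in the primary screen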;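 as to activation: plate controls were assay buffer for no effect and maximal serotonin response for full effect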); settings: Fluo-4 calcium flux, at 10 µM; active compounds read high
[14] = calcium flux inhibitors in TRPC4/5HT1a cells, confirmation, counter-screen for TRPC4 inhibitor project, cell-based, second counter screen, HEK293 TRPC4/5HT1a, Fluo-4 (AID 434978;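 active = primary screen active whose calcium signal fell more than 3 SD beyond the full-serotonin control mean in both duplicate plates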;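 also: serotonin given first at submaximal then at maximal dose after compound preincubation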); settings: Fluo-4 calcium flux, at 10 µM, serotonin added to trigger calcium flux; active compounds read high
[15] = tested on: TRPC4 (mouse), co-expressed with 5HT1a in HEK293; assay: calcium flux potentiators in TRPC4/5HT1a cells, confirmation, counter-screen for TRPC4 potentiator project, cell-based, second counter screen, HEK293 TRPC4/5HT1a, Fluo-4 (AID 434979;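 active = signal rise over 3 SD above mean of control wells given weak agonist, in both repeats and first screen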); settings: Fluo-4 calcium flux, at 10 µM, serotonin added at its EC20 dose; active compounds read high
[16] = calcium flux activation in mu-opioid HEK293 cells, confirmation, counter-screen for TRPC4 activator project, cell-based, HEK293 mu-opioid receptor line (AID 449723;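 active = hit in primary screen, with calcium signal over 5 SD above buffer well mean in both duplicates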;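 also: counter screen cells carry the mu-opioid receptor alone and lack TRPC4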); settings: Fluo-4 calcium fluorescence, at 10 µM; active compounds read high
[17] = calcium flux enhancement in mu-opioid HEK293 cells, confirmation, counter-screen for TRPC4 allosteric potentiator project, cell-based, HEK293 mu-opioid receptor line (AID 449724;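 active = calcium signal rise more than 3 SD above the low-dose agonist control mean, in both duplicate plates and the primary screen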); settings: Fluo-4 calcium flux, at 10 µM, compound added before EC20 DAMGO stimulus; active compounds read high

CN(C)CCOC(=O)C1(c2ccccc2)CCOCC1
active: potentiation [4] 8% | potentiation [15] 23.2%
inactive: outcome [1] | outcome [2] | outcome [3] | outcome [5] | outcome [6] | outcome [7] | outcome [8] | outcome [9] | outcome [10] | outcome [11] | outcome [12] | outcome [13] | outcome [14] | outcome [16] | outcome [17]

COCCn1c(SCC(=O)Nc2ccc(S(=O)(=O)N3CCOCC3)cc2)nc2ccccc21
inactive: outcome [1] | outcome [2] | outcome [3] | outcome [5] | outcome [6] | outcome [7] | outcome [8] | outcome [9] | outcome [10] | outcome [11] | outcome [12] | outcome [13] | outcome [14] | outcome [16] | outcome [17]
active: potentiation [4] 12% | potentiation [15] 26.5%

O=C(NCc1ccccc1)c1ccc(S(=O)(=O)Nc2cccc(C(F)(F)F)c2)cc1
active: potentiation [4] 46% | potentiation [15] 44.3%
inactive: outcome [1] | outcome [2] | outcome [3] | outcome [5] | outcome [6] | outcome [7] | outcome [8] | outcome [9] | outcome [10] | outcome [11] | outcome [12] | outcome [13] | outcome [14] | outcome [16] | outcome [17]

O=C(COC(=O)c1ccccn1)Nc1nc(-c2ccccc2)cs1
inactive: outcome [1] | outcome [2] | outcome [3] | outcome [4] | outcome [5] | outcome [6] | outcome [7] | outcome [8] | outcome [9] | outcome [10] | outcome [11] | outcome [12] | outcome [13] | outcome [14] | outcome [15] | outcome [16] | outcome [17]

COC(=O)C(CC(=O)Nc1cc(C)ccc1C)Nc1ccccc1OC (stereo not given)
inactive: outcome [1] | outcome [2] | outcome [3] | outcome [4] | outcome [5] | outcome [6] | outcome [7] | outcome [8] | outcome [9] | outcome [10] | outcome [12] | outcome [13] | outcome [14] | outcome [15] | outcome [16] | outcome [17]
active: activation [11] 40.5%

CCOc1ccc(N=CNc2ccc(OCC)cc2)cc1
active: potentiation [3] 18% | potentiation [15] 23%
inactive: outcome [1] | outcome [2] | outcome [4] | outcome [5] | outcome [6] | outcome [7] | outcome [8] | outcome [9] | outcome [10] | outcome [11] | outcome [12] | outcome [13] | outcome [14] | outcome [16] | outcome [17]

CCn1c(=O)c2cc(C(=O)N(C)c3cc(C)ccc3OC)sc2c2ccccc21
inactive: outcome [1] | outcome [2] | outcome [3] | outcome [4] | outcome [6] | outcome [7] | outcome [8] | outcome [9] | outcome [10] | outcome [11] | outcome [12] | outcome [13] | outcome [14] | outcome [15] | outcome [16] | outcome [17]
active: inhibition [5] 74%

COc1cc(/C=C2\C(=N)N3N=C(S(C)(=O)=O)SC3=NC2=O)ccc1OC(=O)c1cccs1
active: inhibition [5] 86%
inactive: outcome [1] | outcome [2] | outcome [3] | outcome [4] | outcome [6] | outcome [7] | outcome [8] | outcome [9] | outcome [10] | outcome [11] | outcome [12] | outcome [13] | outcome [14] | outcome [15] | outcome [16] | outcome [17]

CCOC(=O)COc1cc(-n2c(=S)[nH]c3ccccc3c2=O)c(Cl)cc1Cl
active: potentiation [3] 8% | potentiation [4] 21%
inactive: outcome [1] | outcome [2] | outcome [5] | outcome [6] | outcome [7] | outcome [8] | outcome [9] | outcome [10] | outcome [11] | outcome [12] | outcome [13] | outcome [14] | outcome [15] | outcome [16] | outcome [17]

CCOC(=O)c1c(C)n(-c2ccc(C)cc2)c2ccc(OCC(O)CNCC3CCCO3)cc12 (stereo not given)
inactive: outcome [1] | outcome [2] | outcome [3] | outcome [4] | outcome [5] | outcome [6] | outcome [7] | outcome [8] | outcome [9] | outcome [10] | outcome [11] | outcome [12] | outcome [13] | outcome [14] | outcome [16] | outcome [17]
active: potentiation [15] 24.6%

O=C(N/N=C/c1cc2c(cc1Br)OCO2)c1cc2ccccc2o1
active: inhibition [5] 93%
inactive: outcome [1] | outcome [2] | outcome [3] | outcome [4] | outcome [6] | outcome [7] | outcome [8] | outcome [9] | outcome [10] | outcome [11] | outcome [12] | outcome [13] | outcome [14] | outcome [15] | outcome [16] | outcome [17]

O=C(CC1CCCCC1)c1c(O)c2ccccc2oc1=O
inactive: outcome [2] | outcome [3] | outcome [4] | outcome [5] | outcome [6] | outcome [7] | outcome [8] | outcome [9] | outcome [10] | outcome [12] | outcome [14] | outcome [15] | outcome [17]
active: activation [1] 151% | activation [11] 33.5% | activation [13] 62.5% | activation [16] 30.8%

CC1CCc2c(C(=O)N3CCN(S(=O)(=O)c4cccs4)CC3)csc2C1 (stereo not given)
active: potentiation [4] 22%
inactive: outcome [1] | outcome [2] | outcome [3] | outcome [5] | outcome [6] | outcome [7] | outcome [8] | outcome [9] | outcome [10] | outcome [11] | outcome [12] | outcome [13] | outcome [14] | outcome [15] | outcome [16] | outcome [17]

CC(C)(C)c1ccc(-c2nc3cc(N)ccc3o2)cc1
inactive: outcome [1] | outcome [2] | outcome [3] | outcome [4] | outcome [5] | outcome [6] | outcome [7] | outcome [8] | outcome [9] | outcome [10] | outcome [11] | outcome [12] | outcome [13] | outcome [14] | outcome [15] | outcome [16] | outcome [17]

CCCCc1nnc(NC(=O)C2CCN(c3ncnc4sc(C)c(C)c34)CC2)s1
inactive: outcome [1] | outcome [2] | outcome [3] | outcome [4] | outcome [5] | outcome [6] | outcome [7] | outcome [8] | outcome [9] | outcome [10] | outcome [11] | outcome [12] | outcome [13] | outcome [14] | outcome [15] | outcome [16] | outcome [17]
